Molecules are shown by their SMILES. The source made the active and inactive calls. The calls were made as follows: active = hit-call score of the fitted dose curve at least 0.9, where 1 is the maximum; inactive = score below 0.9.

The nature of the test: CCTE_Harrill_HTTr_Apoptosis_MCF7: CCTE's 6-hour Apoptosis Assessment for the High-Throughput Transcriptomics (HTTr) Platform, in MCF-7 cells cultured in DMEM + 10% fetal bovine serum, Harrill Lab (AID 2284011). The text has this:
This is a cell-based assay that evaluates apoptosis using high content imaging to evaluate activation of caspase-3/7 using the CellEvent Caspase 3/7 Green detection reagent in 384-well format.One of seven assay components measured from the CCTE_Harrill_HTTr_Apoptosis assay. This was part of a full screening experiment. This is a cell-based assay that evaluates apoptosis in MCF-7 cells cultured in DMEM + 10% fetal bovine serum. High content imaging is used to evaluate activation of caspase-3/7 using the CellEvent Caspase 3/7 Green detection reagent. Measurements are taken at 6 hours after chemical dosing in 384-well format.The assay component endpoint CCTE_Harrill_HTTr_Apoptosis_MCF7 was analyzed with bidirectional fitting relation to DMSO as the negative control and baseline of activity. Using a type of viability reporter, gain-of-signal activity can be used to evaluate activation of caspase-3/7 using the CellEvent Caspase 3/7 Green detection reagent to understand changes in apoptosis. To generalize the intended target to other relatable targets, this assay endpoint is annotated to cell cycle, where the subfamily is apoptosis.
Chemicals were tested in MCF7 cells in an eight point dilution series with a six hour exposure duration.
With `CNc1cnn(-c2cccc(C(F)(F)F)c2)c(=O)c1Cl`, the result was inactive.

As for `N#CSCSC#N`, the outcome was inactive.

Regarding `COP(=O)(OC)OC(Br)C(Cl)(Cl)Br` (stereo not given), the result was inactive.

`CCCSP(=O)(OCC)SCCC`: the outcome was inactive.

On to `CCC(=O)Nc1ccc(Cl)c(Cl)c1`, for which the result was inactive.

Turning to `COP(=O)(OC)C(O)C(Cl)(Cl)Cl` (stereo not given), the result was inactive.

Turning to `COP(=O)(NC(C)=O)SC` (stereo not given), the outcome was inactive.

Take `CCOP(=S)(OCC)Oc1ccc2c(C)c(Cl)c(=O)oc2c1`: the outcome was inactive.

In the case of `CCCCN(CC)c1c([N+](=O)[O-])cc(C(F)(F)F)cc1[N+](=O)[O-]`, the result was inactive.

Regarding `COc1cccc(C(=O)NN(C(=O)c2cc(C)cc(C)c2)C(C)(C)C)c1C`, the outcome was inactive.

Take `COc1ccc(C(=CC(=O)N2CCOCC2)c2ccc(Cl)cc2)cc1OC`: the result was inactive.

As to `CC(C)[C@H](C(=O)O[C@H](C#N)c1cccc(Oc2ccccc2)c1)c1ccc(Cl)cc1`, the result was inactive.

Take `CCc1cccc(C)c1N(C(=O)CCl)C(C)COC` (stereo not given): the result was inactive.

In the case of `CCC(=NOC/C=C/Cl)C1=C(O)CC(C2CCOCC2)CC1=O` (stereo not given), the outcome was inactive.

As for `CCOP(=S)(OCC)SCCSCC`, the result was inactive.

As for `CC(C)N(C(=O)SCC(Cl)=C(Cl)Cl)C(C)C`, the outcome was inactive.

For the molecule `CCOP(=S)(OCC)Oc1cc(C)nc(C(C)C)n1`, the result was inactive.

On to `CN1COCN(Cc2cnc(Cl)s2)C1=N[N+](=O)[O-]`, for which the result was inactive.

On to `CSc1nnc(C(C)(C)C)c(=O)n1N`, for which the outcome was inactive.

`CCCCOC(=O)c1ccccc1C(=O)O`: the result was inactive.

Regarding `CCCCOC(=O)[C@@H](C)Oc1ccc(Oc2ccc(C#N)cc2F)cc1`, the result was inactive.

In the case of `O=[N+]([O-])c1cc(C(F)(F)F)c(Cl)c([N+](=O)[O-])c1Nc1ncc(C(F)(F)F)cc1Cl`, the result was inactive.

For the molecule `CC(Oc1cccc(Cl)c1)C(=O)O` (stereo not given), the result was inactive.

For `CCCOCC(=Nc1ccc(Cl)cc1C(F)(F)F)n1ccnc1`, the result was inactive.

On to `CNC(=O)Oc1cccc2c1OC(C)(C)O2`, for which the outcome was inactive.

Take `Cc1ccn2nc(S(=O)(=O)Nc3c(F)cccc3F)nc2n1`: the result was inactive.

For `CCOP(=S)(OCC)Oc1ccc([N+](=O)[O-])cc1`, the outcome was inactive.

For `CCCSP(=O)(OCC)Oc1ccc(Br)cc1Cl` (stereo not given), the result was inactive.

As to `C=C(C)[C@H]1Cc2c(ccc3c2O[C@@H]2COc4cc(OC)c(OC)cc4[C@@H]2C3=O)O1`, the outcome was inactive.

Take `CC1(C(=O)Nc2ccc(O)c(Cl)c2Cl)CCCCC1`: the outcome was inactive.

`CCCCSP(=O)(SCCCC)SCCCC`: the outcome was inactive.

Turning to `CCOP(=O)(OCC)Oc1cc(C)nc(C(C)C)n1`, the result was inactive.

`CCNc1nc(Cl)nc(NC(C)(C)C#N)n1`: the outcome was inactive.

Consider `CN(C)[C@@H]1C(=O)C(C(N)=O)=C(O)[C@@]2(O)C(=O)C3=C(O)c4c(O)cccc4[C@@](C)(O)[C@H]3[C@H](O)[C@@H]12`, for which the result was inactive.

`FC(F)C(F)(F)OCC(Cn1cncn1)c1ccc(Cl)cc1Cl` (stereo not given): the outcome was inactive.

`Cc1cc(C2CC2)nc(Nc2ccccc2)n1`: the result was inactive.

Take `CC(COc1ccc(Oc2ccccc2)cc1)Oc1ccccn1` (stereo not given): the outcome was inactive.

`CC(C1CC1)C(O)(Cn1cncn1)c1ccc(Cl)cc1` (stereo not given): the outcome was inactive.

Take `CON=C(C(=O)OC)c1ccccc1CON=C(C)c1cccc(C(F)(F)F)c1`: the result was inactive.

As to `C[Si](Cn1cncn1)(c1ccc(F)cc1)c1ccc(F)cc1`, the outcome was inactive.

Values taken from PubChem BioAssay (EPA / NIEHS).
